# Reference: ChEMBL document CHEMBL2218924, “A broad activity screen in support of a chemogenomic map for kinase signalling research and drug discovery” (Biochem J, 2013)
# What was measured:
# [1] = target: Death-associated protein kinase 1 (Homo sapiens) (UniProt P53355); conditions: at 10 µM
# [2] = target: Death-associated protein kinase 2 (Homo sapiens) (UniProt Q9UIK4); conditions: at 1 µM
# [3] = target: Death-associated protein kinase 2 (Homo sapiens) (UniProt Q9UIK4); conditions: at 10 µM
# [4] = target: T1, Serine/threonine-protein kinase DCLK2 (Homo sapiens) (UniProt Q8N568); conditions: at 1 µM
# T1 sequence (whole entry): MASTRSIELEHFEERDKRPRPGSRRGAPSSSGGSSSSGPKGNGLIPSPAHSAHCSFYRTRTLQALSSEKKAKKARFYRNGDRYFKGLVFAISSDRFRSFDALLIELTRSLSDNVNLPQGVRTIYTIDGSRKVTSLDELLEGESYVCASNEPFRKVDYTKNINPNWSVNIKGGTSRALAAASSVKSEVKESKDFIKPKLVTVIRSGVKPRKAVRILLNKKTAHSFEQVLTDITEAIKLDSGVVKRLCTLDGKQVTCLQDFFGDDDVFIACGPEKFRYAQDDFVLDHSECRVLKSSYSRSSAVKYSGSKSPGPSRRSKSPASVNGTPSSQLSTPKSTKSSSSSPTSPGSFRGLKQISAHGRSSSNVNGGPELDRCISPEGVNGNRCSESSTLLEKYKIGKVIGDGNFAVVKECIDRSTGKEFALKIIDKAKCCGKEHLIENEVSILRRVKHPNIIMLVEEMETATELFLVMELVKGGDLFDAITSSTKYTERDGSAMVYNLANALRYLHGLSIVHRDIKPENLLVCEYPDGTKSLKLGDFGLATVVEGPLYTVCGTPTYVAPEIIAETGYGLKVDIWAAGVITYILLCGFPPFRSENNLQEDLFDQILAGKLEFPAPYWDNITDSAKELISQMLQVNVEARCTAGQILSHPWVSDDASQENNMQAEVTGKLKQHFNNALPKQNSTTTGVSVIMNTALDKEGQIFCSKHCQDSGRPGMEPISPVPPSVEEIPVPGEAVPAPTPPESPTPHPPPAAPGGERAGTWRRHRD
# [5] = target: T1, Serine/threonine-protein kinase DCLK2 (Homo sapiens); conditions: at 10 µM
# [6] = target: T2, Serine/threonine-protein kinase 17A (Homo sapiens) (UniProt Q9UEE5); conditions: at 1 µM
# T2 sequence (whole entry): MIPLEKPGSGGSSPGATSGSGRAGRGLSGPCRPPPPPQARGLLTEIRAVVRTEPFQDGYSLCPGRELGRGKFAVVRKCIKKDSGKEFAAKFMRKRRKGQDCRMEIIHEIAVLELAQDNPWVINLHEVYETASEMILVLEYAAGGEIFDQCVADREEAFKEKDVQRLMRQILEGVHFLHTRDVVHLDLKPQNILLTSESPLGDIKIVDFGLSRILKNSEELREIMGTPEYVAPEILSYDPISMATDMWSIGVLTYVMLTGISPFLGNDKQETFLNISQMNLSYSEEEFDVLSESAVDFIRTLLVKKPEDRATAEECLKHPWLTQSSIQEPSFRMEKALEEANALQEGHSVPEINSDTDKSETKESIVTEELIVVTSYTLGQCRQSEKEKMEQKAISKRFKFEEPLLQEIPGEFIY
# [7] = target: T2, Serine/threonine-protein kinase 17A (Homo sapiens); conditions: at 10 µM
# [8] = target: T3, Ephrin type-A receptor 1 (Homo sapiens) (UniProt P21709); conditions: at 1 µM
# T3 sequence (whole entry): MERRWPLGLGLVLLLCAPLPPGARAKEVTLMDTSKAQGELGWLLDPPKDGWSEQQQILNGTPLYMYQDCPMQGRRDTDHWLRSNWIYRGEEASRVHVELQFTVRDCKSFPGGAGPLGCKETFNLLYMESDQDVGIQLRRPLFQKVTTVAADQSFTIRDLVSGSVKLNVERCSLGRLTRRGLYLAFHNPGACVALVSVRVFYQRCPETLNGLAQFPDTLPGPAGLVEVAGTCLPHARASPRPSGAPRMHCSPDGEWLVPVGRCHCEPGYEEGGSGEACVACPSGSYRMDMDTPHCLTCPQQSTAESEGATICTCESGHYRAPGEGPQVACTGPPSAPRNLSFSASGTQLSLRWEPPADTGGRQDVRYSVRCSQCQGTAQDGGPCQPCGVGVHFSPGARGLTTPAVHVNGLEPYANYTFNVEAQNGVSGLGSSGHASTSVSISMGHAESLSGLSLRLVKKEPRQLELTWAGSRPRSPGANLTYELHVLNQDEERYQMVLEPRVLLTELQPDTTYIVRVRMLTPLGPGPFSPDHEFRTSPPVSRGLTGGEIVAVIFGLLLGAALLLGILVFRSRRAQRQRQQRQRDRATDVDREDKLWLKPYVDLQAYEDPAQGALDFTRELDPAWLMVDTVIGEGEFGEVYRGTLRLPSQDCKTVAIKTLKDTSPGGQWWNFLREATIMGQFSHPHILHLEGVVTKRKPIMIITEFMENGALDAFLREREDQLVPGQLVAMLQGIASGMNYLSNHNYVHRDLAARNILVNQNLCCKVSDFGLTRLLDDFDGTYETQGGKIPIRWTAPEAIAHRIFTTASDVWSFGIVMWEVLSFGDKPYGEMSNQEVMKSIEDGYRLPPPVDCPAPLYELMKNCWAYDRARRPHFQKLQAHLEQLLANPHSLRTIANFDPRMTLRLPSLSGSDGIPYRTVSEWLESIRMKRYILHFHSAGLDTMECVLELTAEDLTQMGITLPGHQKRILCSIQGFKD
# [9] = target: T3, Ephrin type-A receptor 1 (Homo sapiens); conditions: at 10 µM
# [10] = target: Ephrin type-A receptor 2 (Homo sapiens) (UniProt P29317); conditions: at 10 µM
# Chain of Ephrin type-A receptor 2 (Homo sapiens) (P29317 whole entry, the tested form may be a part): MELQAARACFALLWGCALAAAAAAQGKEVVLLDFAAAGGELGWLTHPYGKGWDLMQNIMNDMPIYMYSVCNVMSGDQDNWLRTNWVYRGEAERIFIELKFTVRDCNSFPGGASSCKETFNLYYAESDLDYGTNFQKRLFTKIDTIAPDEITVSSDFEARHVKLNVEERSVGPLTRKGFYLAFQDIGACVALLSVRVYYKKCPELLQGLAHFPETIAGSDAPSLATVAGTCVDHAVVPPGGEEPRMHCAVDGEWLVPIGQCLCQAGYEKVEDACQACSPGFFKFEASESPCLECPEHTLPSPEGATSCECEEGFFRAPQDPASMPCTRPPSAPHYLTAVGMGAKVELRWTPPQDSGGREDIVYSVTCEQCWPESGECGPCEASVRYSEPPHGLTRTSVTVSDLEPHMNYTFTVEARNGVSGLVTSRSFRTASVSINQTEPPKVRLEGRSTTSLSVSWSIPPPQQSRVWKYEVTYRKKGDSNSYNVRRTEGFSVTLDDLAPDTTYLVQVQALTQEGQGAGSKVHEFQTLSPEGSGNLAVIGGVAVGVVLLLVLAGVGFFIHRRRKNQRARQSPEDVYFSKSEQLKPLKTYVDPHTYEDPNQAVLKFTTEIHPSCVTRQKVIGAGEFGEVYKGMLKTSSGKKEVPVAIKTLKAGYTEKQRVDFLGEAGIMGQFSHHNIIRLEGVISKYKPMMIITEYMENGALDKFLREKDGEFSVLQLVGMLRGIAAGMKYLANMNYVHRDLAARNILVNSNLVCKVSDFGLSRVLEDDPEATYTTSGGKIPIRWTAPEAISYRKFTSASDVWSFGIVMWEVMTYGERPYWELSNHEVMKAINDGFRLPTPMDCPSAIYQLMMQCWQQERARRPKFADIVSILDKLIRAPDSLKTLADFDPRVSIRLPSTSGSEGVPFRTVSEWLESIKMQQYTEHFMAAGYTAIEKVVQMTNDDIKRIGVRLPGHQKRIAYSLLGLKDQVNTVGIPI
# [11] = target: T4, Discoidin domain-containing receptor 2 (Homo sapiens) (UniProt Q16832); conditions: at 1 µM
# T4 sequence (whole entry): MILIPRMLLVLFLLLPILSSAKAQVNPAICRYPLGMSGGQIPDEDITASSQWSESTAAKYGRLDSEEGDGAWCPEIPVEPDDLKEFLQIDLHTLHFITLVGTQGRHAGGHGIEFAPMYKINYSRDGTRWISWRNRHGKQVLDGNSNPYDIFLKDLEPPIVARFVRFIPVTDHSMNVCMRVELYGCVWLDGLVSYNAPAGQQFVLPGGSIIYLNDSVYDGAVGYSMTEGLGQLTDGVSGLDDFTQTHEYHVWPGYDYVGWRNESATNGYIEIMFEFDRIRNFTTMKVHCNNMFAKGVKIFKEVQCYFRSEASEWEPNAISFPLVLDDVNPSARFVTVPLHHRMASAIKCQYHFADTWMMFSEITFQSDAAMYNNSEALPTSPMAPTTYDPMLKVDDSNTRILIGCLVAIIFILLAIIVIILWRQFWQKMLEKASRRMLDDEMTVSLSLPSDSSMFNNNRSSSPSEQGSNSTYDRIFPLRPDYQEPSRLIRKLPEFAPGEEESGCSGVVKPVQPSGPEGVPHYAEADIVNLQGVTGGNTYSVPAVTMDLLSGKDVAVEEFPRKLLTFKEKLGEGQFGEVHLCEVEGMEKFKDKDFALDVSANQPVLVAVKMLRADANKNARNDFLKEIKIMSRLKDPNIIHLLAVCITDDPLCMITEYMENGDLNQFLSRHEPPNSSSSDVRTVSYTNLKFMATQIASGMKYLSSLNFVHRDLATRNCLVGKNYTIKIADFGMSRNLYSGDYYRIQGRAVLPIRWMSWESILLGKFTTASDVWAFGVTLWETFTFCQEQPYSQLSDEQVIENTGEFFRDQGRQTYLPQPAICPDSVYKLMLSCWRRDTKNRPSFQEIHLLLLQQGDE
# [12] = target: T4, Discoidin domain-containing receptor 2 (Homo sapiens); conditions: at 10 µM
# [13] = target: T5, Myotonin-protein kinase (Homo sapiens) (UniProt Q09013); conditions: at 1 µM
# T5 sequence (whole entry): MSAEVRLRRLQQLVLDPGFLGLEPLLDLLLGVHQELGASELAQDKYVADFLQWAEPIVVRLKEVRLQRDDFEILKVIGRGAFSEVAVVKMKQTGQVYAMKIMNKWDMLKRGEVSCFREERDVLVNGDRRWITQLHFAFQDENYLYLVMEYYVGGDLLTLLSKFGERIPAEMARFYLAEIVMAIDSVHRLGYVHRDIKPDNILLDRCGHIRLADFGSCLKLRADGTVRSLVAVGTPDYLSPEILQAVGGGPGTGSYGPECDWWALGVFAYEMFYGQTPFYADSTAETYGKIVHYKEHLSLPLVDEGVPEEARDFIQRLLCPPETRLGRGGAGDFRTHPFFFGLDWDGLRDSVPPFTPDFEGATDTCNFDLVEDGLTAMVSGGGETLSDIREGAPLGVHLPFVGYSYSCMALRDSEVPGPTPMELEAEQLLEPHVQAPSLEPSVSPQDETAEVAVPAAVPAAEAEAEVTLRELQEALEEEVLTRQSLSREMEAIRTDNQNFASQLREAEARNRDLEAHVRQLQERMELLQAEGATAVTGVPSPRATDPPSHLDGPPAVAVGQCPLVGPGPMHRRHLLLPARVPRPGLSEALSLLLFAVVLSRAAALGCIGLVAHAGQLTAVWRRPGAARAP
# [14] = target: T5, Myotonin-protein kinase (Homo sapiens); conditions: at 10 µM
# [15] = target: Epidermal growth factor receptor (Homo sapiens) (UniProt P00533); conditions: at 1 µM
# Chain of Epidermal growth factor receptor (Homo sapiens) (P00533 whole entry): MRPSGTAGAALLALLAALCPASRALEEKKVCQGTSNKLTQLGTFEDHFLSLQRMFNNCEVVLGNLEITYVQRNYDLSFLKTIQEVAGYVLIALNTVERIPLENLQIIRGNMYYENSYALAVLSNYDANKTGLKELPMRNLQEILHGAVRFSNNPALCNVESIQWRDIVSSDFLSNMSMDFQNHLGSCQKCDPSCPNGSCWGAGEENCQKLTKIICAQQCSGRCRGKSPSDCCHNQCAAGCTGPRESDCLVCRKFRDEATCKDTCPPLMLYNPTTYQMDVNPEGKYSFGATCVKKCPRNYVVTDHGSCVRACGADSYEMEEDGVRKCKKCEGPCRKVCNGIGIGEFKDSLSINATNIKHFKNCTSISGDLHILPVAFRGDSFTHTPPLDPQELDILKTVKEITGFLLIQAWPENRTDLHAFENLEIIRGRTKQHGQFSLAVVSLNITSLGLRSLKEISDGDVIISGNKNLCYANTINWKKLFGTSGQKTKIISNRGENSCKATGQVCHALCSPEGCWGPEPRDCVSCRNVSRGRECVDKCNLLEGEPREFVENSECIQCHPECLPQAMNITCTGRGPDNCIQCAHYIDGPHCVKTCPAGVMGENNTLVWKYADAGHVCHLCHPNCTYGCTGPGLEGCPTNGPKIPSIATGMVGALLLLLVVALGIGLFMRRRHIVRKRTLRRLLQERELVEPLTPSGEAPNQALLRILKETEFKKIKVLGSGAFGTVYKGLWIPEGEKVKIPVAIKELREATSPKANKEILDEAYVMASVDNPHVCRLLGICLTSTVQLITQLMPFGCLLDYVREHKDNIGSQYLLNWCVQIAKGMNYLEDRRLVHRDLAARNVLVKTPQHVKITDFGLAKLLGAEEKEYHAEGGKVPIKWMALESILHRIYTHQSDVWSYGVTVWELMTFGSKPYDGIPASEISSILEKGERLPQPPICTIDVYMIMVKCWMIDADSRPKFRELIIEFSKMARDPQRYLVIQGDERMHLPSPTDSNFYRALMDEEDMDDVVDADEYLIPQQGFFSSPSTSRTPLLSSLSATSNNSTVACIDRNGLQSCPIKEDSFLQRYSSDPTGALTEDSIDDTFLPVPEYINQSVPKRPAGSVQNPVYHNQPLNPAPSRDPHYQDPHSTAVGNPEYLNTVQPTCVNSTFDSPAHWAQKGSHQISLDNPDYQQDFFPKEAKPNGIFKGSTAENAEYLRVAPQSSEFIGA
# [16] = target: Epidermal growth factor receptor (Homo sapiens) (UniProt P00533); conditions: at 10 µM
# [17] = target: T6, Dual specificity tyrosine-phosphorylation-regulated kinase 2 (Homo sapiens) (UniProt Q92630); conditions: at 1 µM
# T6 sequence (whole entry): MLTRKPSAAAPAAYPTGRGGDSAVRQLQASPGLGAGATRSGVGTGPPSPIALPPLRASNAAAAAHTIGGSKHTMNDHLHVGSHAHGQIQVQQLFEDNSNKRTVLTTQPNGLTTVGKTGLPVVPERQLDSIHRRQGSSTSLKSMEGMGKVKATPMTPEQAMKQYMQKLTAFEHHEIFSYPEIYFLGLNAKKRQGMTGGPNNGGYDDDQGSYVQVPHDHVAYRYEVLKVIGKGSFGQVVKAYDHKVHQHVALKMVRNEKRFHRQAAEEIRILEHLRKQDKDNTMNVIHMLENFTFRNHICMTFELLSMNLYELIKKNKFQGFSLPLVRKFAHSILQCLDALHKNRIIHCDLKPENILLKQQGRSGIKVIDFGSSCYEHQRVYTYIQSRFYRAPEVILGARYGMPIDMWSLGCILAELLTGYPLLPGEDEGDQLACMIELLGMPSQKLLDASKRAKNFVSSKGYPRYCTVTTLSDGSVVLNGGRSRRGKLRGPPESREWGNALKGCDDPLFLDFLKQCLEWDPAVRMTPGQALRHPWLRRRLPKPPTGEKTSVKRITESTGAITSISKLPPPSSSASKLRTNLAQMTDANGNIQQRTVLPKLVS
# [18] = target: T6, Dual specificity tyrosine-phosphorylation-regulated kinase 2 (Homo sapiens); conditions: at 10 µM
# [19] = target: Ephrin type-A receptor 2 (Homo sapiens) (UniProt P29317); conditions: at 1 µM
# [20] = target: T7, Ephrin type-A receptor 3 (Homo sapiens) (UniProt P29320); conditions: at 1 µM
# T7 sequence (whole entry): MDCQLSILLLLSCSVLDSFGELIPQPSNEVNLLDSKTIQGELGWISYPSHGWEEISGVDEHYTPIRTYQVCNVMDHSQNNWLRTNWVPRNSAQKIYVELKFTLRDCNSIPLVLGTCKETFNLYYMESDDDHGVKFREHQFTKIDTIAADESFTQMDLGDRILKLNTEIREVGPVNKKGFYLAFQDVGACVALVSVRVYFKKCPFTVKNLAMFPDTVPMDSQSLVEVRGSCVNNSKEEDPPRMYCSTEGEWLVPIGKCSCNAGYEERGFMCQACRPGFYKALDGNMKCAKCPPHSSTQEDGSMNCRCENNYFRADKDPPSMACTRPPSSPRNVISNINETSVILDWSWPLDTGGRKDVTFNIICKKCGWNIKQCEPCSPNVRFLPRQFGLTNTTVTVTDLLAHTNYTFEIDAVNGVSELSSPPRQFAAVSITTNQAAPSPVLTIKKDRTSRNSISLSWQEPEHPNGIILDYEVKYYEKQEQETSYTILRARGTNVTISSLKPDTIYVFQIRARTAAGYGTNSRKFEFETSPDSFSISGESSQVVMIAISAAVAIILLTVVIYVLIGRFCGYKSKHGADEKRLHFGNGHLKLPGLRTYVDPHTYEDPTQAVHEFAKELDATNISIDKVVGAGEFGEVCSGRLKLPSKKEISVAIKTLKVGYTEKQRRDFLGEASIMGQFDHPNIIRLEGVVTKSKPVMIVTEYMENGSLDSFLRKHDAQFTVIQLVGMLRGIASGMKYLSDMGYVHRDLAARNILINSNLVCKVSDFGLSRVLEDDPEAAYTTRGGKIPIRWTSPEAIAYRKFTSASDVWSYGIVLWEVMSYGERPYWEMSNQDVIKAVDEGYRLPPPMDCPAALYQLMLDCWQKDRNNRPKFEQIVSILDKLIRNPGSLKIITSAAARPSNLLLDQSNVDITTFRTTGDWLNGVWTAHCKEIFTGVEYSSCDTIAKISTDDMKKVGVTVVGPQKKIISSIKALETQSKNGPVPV
# Chain of Death-associated protein kinase 1 (Homo sapiens) (P53355 whole entry, looked up): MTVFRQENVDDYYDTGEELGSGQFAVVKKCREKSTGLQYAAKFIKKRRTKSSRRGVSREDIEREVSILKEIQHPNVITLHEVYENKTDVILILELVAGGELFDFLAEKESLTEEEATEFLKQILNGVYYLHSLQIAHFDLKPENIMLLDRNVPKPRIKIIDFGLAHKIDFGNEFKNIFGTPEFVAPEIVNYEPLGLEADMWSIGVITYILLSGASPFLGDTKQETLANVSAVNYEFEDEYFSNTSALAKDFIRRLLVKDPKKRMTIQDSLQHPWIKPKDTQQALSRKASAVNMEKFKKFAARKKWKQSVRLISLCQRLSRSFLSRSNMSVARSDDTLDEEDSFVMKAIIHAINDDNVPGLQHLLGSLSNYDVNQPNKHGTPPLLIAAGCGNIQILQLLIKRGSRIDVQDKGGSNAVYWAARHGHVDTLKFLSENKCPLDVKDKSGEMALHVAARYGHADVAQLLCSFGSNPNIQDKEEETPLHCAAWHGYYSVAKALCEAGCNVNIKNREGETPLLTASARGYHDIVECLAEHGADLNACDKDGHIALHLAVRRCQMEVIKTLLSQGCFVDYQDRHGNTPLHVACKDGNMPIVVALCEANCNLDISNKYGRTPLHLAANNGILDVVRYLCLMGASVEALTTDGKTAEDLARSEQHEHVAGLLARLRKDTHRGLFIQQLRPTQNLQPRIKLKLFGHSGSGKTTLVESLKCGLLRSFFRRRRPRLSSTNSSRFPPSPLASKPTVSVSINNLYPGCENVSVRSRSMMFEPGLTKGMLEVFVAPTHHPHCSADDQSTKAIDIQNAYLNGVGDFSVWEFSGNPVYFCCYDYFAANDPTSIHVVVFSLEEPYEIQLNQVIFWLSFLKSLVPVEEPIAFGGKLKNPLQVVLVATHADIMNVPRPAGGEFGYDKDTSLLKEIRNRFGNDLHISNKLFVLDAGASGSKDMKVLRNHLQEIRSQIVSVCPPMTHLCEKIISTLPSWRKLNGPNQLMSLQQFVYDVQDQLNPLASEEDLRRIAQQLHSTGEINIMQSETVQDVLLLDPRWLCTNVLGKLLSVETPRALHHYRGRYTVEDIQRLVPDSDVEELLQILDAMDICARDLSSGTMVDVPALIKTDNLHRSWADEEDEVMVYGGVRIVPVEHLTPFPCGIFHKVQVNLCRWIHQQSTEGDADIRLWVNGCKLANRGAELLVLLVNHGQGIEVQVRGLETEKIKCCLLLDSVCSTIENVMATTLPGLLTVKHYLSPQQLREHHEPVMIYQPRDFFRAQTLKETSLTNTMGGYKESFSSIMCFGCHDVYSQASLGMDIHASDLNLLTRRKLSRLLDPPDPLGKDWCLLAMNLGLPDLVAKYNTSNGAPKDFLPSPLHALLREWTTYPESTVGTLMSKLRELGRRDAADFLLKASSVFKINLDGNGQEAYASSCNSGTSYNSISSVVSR
# Chain of Death-associated protein kinase 2 (Homo sapiens) (Q9UIK4 whole entry, looked up): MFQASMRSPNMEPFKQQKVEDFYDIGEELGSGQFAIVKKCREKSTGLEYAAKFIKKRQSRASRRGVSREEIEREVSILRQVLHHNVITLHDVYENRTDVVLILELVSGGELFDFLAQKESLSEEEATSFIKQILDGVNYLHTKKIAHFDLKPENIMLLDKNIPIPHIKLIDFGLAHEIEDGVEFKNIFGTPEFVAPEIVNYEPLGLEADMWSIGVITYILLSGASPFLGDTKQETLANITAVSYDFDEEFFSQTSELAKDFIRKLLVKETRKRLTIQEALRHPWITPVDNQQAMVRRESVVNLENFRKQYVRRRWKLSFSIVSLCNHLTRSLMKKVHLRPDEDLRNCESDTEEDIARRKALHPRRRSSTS
smiles,measurement,setting,value
Nc1nc(Nc2ccc(S(N)(=O)=O)cc2)nn1C(=O)c1c(F)cccc1F,residual activity,[1],96%
same,residual activity,[2],97%
same,residual activity,[3],77%
same,residual activity,[4],68%
same,residual activity,[5],25%
same,residual activity,[6],77%
same,residual activity,[7],47%
same,residual activity,[8],58%
same,residual activity,[9],6%
same,residual activity,[10],39%
COc1ccc(Cl)cc1NC(=O)Nc1cc(C)nc2ccccc12,residual activity,[1],66%
same,residual activity,[11],83%
same,residual activity,[12],39%
same,residual activity,[13],94%
same,residual activity,[6],97%
same,residual activity,[7],58%
same,residual activity,[8],89%
same,residual activity,[9],89%
O=S(=O)(c1cccc2cnccc12)N1CCCNCC1,residual activity,[8],100%
O=c1c(-c2ccc(F)cc2)c(-c2ccncc2)[nH]n1-c1ccc(Cl)cc1,residual activity,[4],122%
same,residual activity,[12],36%
same,residual activity,[14],99%
same,residual activity,[7],71%
same,residual activity,[15],54%
same,residual activity,[16],6%
same,residual activity,[9],56%
O=C1C(Cl)=C(N2C(=O)CCC2=O)C(=O)c2ccccc21,residual activity,[1],90%
same,residual activity,[11],89%
same,residual activity,[14],85%
same,residual activity,[7],82%
same,residual activity,[17],100%
same,residual activity,[18],92%
same,residual activity,[9],84%
same,residual activity,[19],93%
same,residual activity,[20],85%
CCN1/C(=C/C(C)=O)Sc2ccc(OC)cc21,residual activity,[1],79%
same,residual activity,[14],70%
same,residual activity,[17],5%
same,residual activity,[18],-5%
